The text below walks through data of PMC10668032, “Altered binding affinity of SIX1-Q177R correlates with enhanced WNT5A and WNT pathway effector expression in Wilms tumor”.

Whole data set: some 33,000 sequences, median “e-score” near -0.053, cut for the highest 2% near 0.38. The sample holds the highest values, similar sequences and a random draw of the others, so the mix is not that of the screen.

For the test, the target named is T1, SIX1 homeodomain (reference allele) (human, UniProt Q15475 108-198).
T1 sequence: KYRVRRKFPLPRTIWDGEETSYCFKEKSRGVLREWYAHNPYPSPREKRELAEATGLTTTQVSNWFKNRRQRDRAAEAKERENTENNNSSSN
As to the kind of experiment: universal protein binding microarray; Universal all-10-mer PBM (8x60K, AMADID 030236), 300 nM GST-tagged protein, Alexa Fluor 488 anti-GST; buffer, salt, pH and temperature not stated (as in Berger); high values mean tight binding. The following applies: protein: ivt; tags: N-terminal GST; dsDNA, one strand shown. The procedure, abridged:
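GST-tagged homeodomains were made by in vitro transcription/translation and quantified by anti-GST western blot against a recombinant GST standard curve. They were applied in duplicate at 300 nM final concentration to universal 'all 10-mer' protein binding microarrays (8×60K format). Binding was quantified as 8-mer E-scores with the Universal PBM Analysis Suite.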
In the case of GATCTTGA, the binding signal worked out at 0.269 ± 0.0237 E-score.

For the sequence ACGGTATG, the binding signal worked out at 0.157 ± 0.0316 E-score.

As to GACACCAC, the binding signal stood at 0.439 ± 0.0198 E-score.

Take GTACACGA: the binding signal was found to be 0.165 ± 0.0933 E-score.

For the sequence TATCCAGA, the binding signal came out at 0.3343 ± 0.00221 E-score.

CACCTATC: the binding signal was 0.266 ± 0.0455 E-score.

For the sequence AGGATCGC, the binding signal amounted to 0.27 ± 0.0489 E-score.

On to GACGTATC, for which the binding signal was 0.42 ± 0.0354 E-score.

As to CAGATCAA, the binding signal was found to be 0.298 ± 0.00526 E-score.

Regarding GGATAGTA, the binding signal came to 0.332 ± 0.00348 E-score.

CCCATATC: the binding signal stood at 0.4689 ± 0.00434 E-score.

As to AGATATTC, the binding signal was determined as 0.219 ± 0.06 E-score.

For the sequence TAGGATGA, the binding signal turned out to be 0.199 ± 0.0352 E-score.

On to ACTATACG, for which the binding signal was determined as 0.247 ± 0.0175 E-score.

In the case of GATACAAC, the binding signal was 0.305 ± 0.0152 E-score.

For the sequence CCTCATCG, the binding signal amounted to 0.185 ± 0.0079 E-score.

Regarding ATCGATCG, the binding signal amounted to 0.256 ± 0.037 E-score.

Regarding TCACACCA, the binding signal was found to be 0.195 ± 0.0562 E-score.

As to CTGCTATA, the binding signal was 0.194 ± 0.0359 E-score.

Turning to ATATGATG, the binding signal was found to be 0.202 ± 0.0156 E-score.

As for ACACCTAG, the binding signal came to 0.231 ± 0.0166 E-score.

As to ATATAGCA, the binding signal worked out at 0.248 ± 0.0375 E-score.

In the case of ATATGCAG, the binding signal worked out at 0.222 ± 0.0653 E-score.

On to ACGGTATA, for which the binding signal stood at 0.309 ± 0.0298 E-score.

Take CGATCATC: the binding signal was determined as 0.3167 ± 0.00296 E-score.

Consider ATCCCATC, for which the binding signal was 0.297 ± 0.0291 E-score.

Take ATCATTGC: the binding signal stood at 0.244 ± 0.0146 E-score.

Regarding ATCCGAGC, the binding signal amounted to 0.24 ± 0.00809 E-score.

Consider ACAGATCC, for which the binding signal was determined as 0.288 ± 0.0336 E-score.

On to ATGATACG, for which the binding signal stood at 0.48 ± 0.01 E-score.

On to GGTATATA, for which the binding signal is 0.384 ± 0.0217 E-score.

For TACTGATA, the binding signal was determined as 0.418 ± 0.0125 E-score.

Consider CATAAGAA, for which the binding signal stood at 0.178 ± 0.0241 E-score.

Consider AATCGATA, for which the binding signal is 0.335 ± 0.0577 E-score.

On to CCATCTCG, for which the binding signal is 0.166 ± 0.114 E-score.

As to ATCACCAG, the binding signal stood at 0.166 ± 0.0324 E-score.

Turning to ATTTGATA, the binding signal worked out at 0.397 ± 0.0881 E-score.

Take ATACGCAC: the binding signal was determined as 0.254 ± 0.00836 E-score.

Regarding GCTATATA, the binding signal came out at 0.2534 ± 0.00173 E-score.

With ATCGCATC, the binding signal amounted to 0.3271 ± 0.00246 E-score.

Consider GATGCGGA, for which the binding signal turned out to be 0.199 ± 0.0357 E-score.

On to ACGATAGC, for which the binding signal was found to be 0.217 ± 0.0418 E-score.

On to CAGGGATA, for which the binding signal worked out at 0.328 ± 0.0119 E-score.

Turning to ATACCAAA, the binding signal came to 0.317 ± 0.0247 E-score.

Turning to ACTGTATC, the binding signal stood at 0.367 ± 0.00948 E-score.

GGTATTAC: the binding signal was 0.385 ± 0.0216 E-score.

On to ATTACATC, for which the binding signal amounted to 0.248 ± 0.072 E-score.

For ATCCAGTC, the binding signal was 0.179 ± 0.0594 E-score.

For ATCATTTA, the binding signal came to 0.193 ± 0.0974 E-score.

For the sequence ATCTCGGG, the binding signal was found to be 0.272 ± 0.0234 E-score.

As for AATGGTAT, the binding signal was found to be 0.381 ± 0.00619 E-score.

As for ACATTATC, the binding signal worked out at 0.165 ± 0.0505 E-score.

With CTTGATCA, the binding signal is 0.218 ± 0.037 E-score.

Turning to AATTATAC, the binding signal came to 0.165 ± 0.066 E-score.

Consider CATCATAC, for which the binding signal was found to be 0.151 ± 0.0343 E-score.

CGATGATC: the binding signal stood at 0.379 ± 0.019 E-score.

As to ACACGATC, the binding signal is 0.266 ± 0.019 E-score.

As for AAGGGATT, the binding signal was found to be 0.188 ± 0.061 E-score.

In the case of AGATATAT, the binding signal worked out at 0.337 ± 0.0754 E-score.

With CCGTATCA, the binding signal turned out to be 0.486 ± 0.00556 E-score.

Regarding AGATATCC, the binding signal came out at 0.442 ± 0.0272 E-score.

Regarding TATCACAA, the binding signal was 0.385 ± 0.049 E-score.

Consider AGGCGGAT, for which the binding signal came to 0.346 ± 0.0312 E-score.

In the case of GCATATGA, the binding signal was 0.167 ± 0.0211 E-score.

Turning to GATATCCC, the binding signal came out at 0.487 ± 0.00837 E-score.

Regarding CCCTATCC, the binding signal was 0.359 ± 0.0609 E-score.

Take CTAATATC: the binding signal was determined as 0.339 ± 0.0352 E-score.

On to AAGTGGAT, for which the binding signal was determined as 0.182 ± 0.0178 E-score.

Take ATCTGTGC: the binding signal was found to be 0.153 ± 0.0364 E-score.

In the case of GATCGTAA, the binding signal was determined as 0.216 ± 0.0203 E-score.

As for TATACTGA, the binding signal was determined as 0.239 ± 0.00916 E-score.

Consider CCGTAATC, for which the binding signal came out at 0.169 ± 0.00918 E-score.

In the case of CCTATACC, the binding signal stood at 0.311 ± 0.00556 E-score.

For the sequence ATATCATA, the binding signal turned out to be 0.442 ± 0.0274 E-score.

In the case of AGTATTAC, the binding signal amounted to 0.188 ± 0.0763 E-score.

Take ACCGGGAT: the binding signal is 0.313 ± 0.0258 E-score.

Consider ATCCTACC, for which the binding signal was 0.299 ± 0.0201 E-score.

CGGATTCC: the binding signal came to 0.247 ± 0.00447 E-score.

As for CCGACAGA, the binding signal was 0.195 ± 0.026 E-score.

As to ATCGGAAT, the binding signal was found to be 0.172 ± 0.0652 E-score.

In the case of ATCAATTA, the binding signal stood at 0.229 ± 0.0261 E-score.

Regarding GGATCATA, the binding signal worked out at 0.433 ± 0.0211 E-score.

GCTGGATA: the binding signal was 0.324 ± 0.0373 E-score.

Regarding GATAGTTA, the binding signal came to 0.153 ± 0.035 E-score.

For the sequence CGTAATCC, the binding signal stood at 0.276 ± 0.00776 E-score.

On to ATGTCTCA, for which the binding signal is 0.2 ± 0.0211 E-score.

With TAGCGATA, the binding signal was 0.3796 ± 0.0024 E-score.

For the sequence GACCGATC, the binding signal is 0.246 ± 0.028 E-score.

Turning to ATCCGGGC, the binding signal was found to be 0.3565 ± 0.000735 E-score.

As for CGGATAAC, the binding signal turned out to be 0.339 ± 0.0303 E-score.

As to CCAATCCG, the binding signal was 0.224 ± 0.0167 E-score.

Take AGATATGG: the binding signal stood at 0.335 ± 0.0142 E-score.

Take TGAAACCA: the binding signal turned out to be 0.163 ± 0.0347 E-score.

Take TATCACGA: the binding signal is 0.373 ± 0.0201 E-score.

For ACACCCTA, the binding signal worked out at 0.31 ± 0.00433 E-score.

Regarding CTGATACC, the binding signal amounted to 0.4842 ± 0.00158 E-score.

Turning to ATACCTAG, the binding signal worked out at 0.392 ± 0.0316 E-score.

On to AGATATCT, for which the binding signal is 0.385 ± 0.082 E-score.

On to GGGTGTAA, for which the binding signal turned out to be 0.334 ± 0.00878 E-score.

Take GACACCTC: the binding signal turned out to be 0.3967 ± 0.00186 E-score.

GGTGATAC: the binding signal worked out at 0.4856 ± 0.00178 E-score.

For ACCAGTAT, the binding signal was 0.24 ± 0.0167 E-score.

ATCCACGG: the binding signal was 0.187 ± 0.0301 E-score.

Take GATTACAC: the binding signal came to 0.164 ± 0.0334 E-score.

Take ATCACCCA: the binding signal came out at 0.308 ± 0.00677 E-score.

In the case of ATGGTGTG, the binding signal stood at 0.183 ± 0.0828 E-score.

As for ATCGTATA, the binding signal was determined as 0.324 ± 0.00599 E-score.

Regarding GAGGATAA, the binding signal stood at 0.278 ± 0.00471 E-score.

As for TATCCAAA, the binding signal is 0.297 ± 0.0104 E-score.

Turning to ACTGATCC, the binding signal came out at 0.398 ± 0.007 E-score.

For the sequence ATCCAACC, the binding signal is 0.173 ± 0.00282 E-score.

With GGACACCC, the binding signal was found to be 0.372 ± 0.033 E-score.

As for CTCAAGGA, the binding signal was 0.164 ± 0.0491 E-score.

For the sequence AAGTATCT, the binding signal was 0.266 ± 0.102 E-score.

Regarding ATTAAATA, the binding signal was determined as 0.24 ± 0.0313 E-score.

For AATATCTA, the binding signal turned out to be 0.259 ± 0.0807 E-score.

For GCTAATAC, the binding signal turned out to be 0.244 ± 0.0389 E-score.

Consider CGGATGTA, for which the binding signal was determined as 0.151 ± 0.0426 E-score.

On to AGTTATCC, for which the binding signal is 0.295 ± 0.00593 E-score.

With GAGATCTC, the binding signal was 0.292 ± 0.0824 E-score.

In the case of CTGGCATA, the binding signal turned out to be 0.228 ± 0.0218 E-score.

For ATCGTGCA, the binding signal was determined as 0.16 ± 0.0147 E-score.

On to GACCCGGC, for which the binding signal was determined as 0.183 ± 0.012 E-score.

Consider AATACCTA, for which the binding signal was determined as 0.289 ± 0.0733 E-score.

In the case of TATCCACA, the binding signal is 0.326 ± 0.0288 E-score.

For TCCGATCA, the binding signal is 0.212 ± 0.00764 E-score.

Regarding AATCTGAT, the binding signal turned out to be 0.289 ± 0.0333 E-score.

For TCTACCCA, the binding signal was 0.221 ± 0.0189 E-score.

In the case of CCATCCGA, the binding signal was determined as 0.218 ± 0.0511 E-score.

Turning to ACACGGGC, the binding signal is 0.179 ± 0.0209 E-score.

Take AGGATAGC: the binding signal was determined as 0.229 ± 0.0872 E-score.

In the case of AGATACTC, the binding signal amounted to 0.402 ± 0.0473 E-score.

For GATCGTCC, the binding signal was determined as 0.238 ± 0.0474 E-score.

Regarding ACATATTA, the binding signal worked out at 0.161 ± 0.0413 E-score.

As to GGTATCAA, the binding signal was found to be 0.486 ± 0.00747 E-score.

With CTGATACA, the binding signal worked out at 0.404 ± 0.00574 E-score.

With CGTATCAG, the binding signal is 0.465 ± 0.00812 E-score.

Turning to ACAGTATA, the binding signal is 0.287 ± 0.0542 E-score.

Turning to GACACCAA, the binding signal came to 0.364 ± 0.0101 E-score.

Consider CGGATCAG, for which the binding signal is 0.443 ± 0.0116 E-score.

Regarding ATGATAAT, the binding signal turned out to be 0.168 ± 0.0146 E-score.

Regarding CGTGACAC, the binding signal amounted to 0.2472 ± 0.00208 E-score.

Turning to ATAGATAC, the binding signal was found to be 0.393 ± 0.0221 E-score.

In the case of ATCACCTG, the binding signal stood at 0.33 ± 0.0102 E-score.

Turning to ATTGGATA, the binding signal stood at 0.297 ± 0.05 E-score.

Consider CGATACCG, for which the binding signal is 0.45 ± 0.0109 E-score.

In the case of CCGGCTCA, the binding signal came out at 0.256 ± 0.0189 E-score.
